# Source: PubChem BioAssay AID1508624 (National Center for Advancing Translational Sciences (NCATS), 2021)
# Among all 48,000 compounds or so, about 120 (0.25%) were called active. Not shown: some 4% with an inconclusive outcome. Shown is part of a subset that was picked to be rich in actives. Values without a mark were called inactive. The call rests on the fitted dose curve; in most records, active means well fitted activation curve with a large enough effect; inconclusive means small, poorly fitted or top-dose-only effect, or another doubt; inactive means no such curve, though single readings can be large or run the other way.
# Assay: Primary qHTS for Identification of Small Molecule Activators of Huntingtin-Antisense Promoter Activity; further: nearly all actives have a fitted effect of over 55% in size
# Conditions: HEK293 HTT-AS promoter firefly luciferase reporter, 24 h; series mostly up to 57.5 µM; activity change, positive = activation: at the top concentration
# Excerpt: Assay Provider: Russell L. Margolis M.D.
# Department Neurology, Johns Hopkins University School of Medicine, Baltimore, MD
# Huntington's Disease (HD) is a neurodegenerative disorder caused by a CAG repeat expansion in exon 1 of huntingtin (HTT). While there are currently no disease-modifying treatments for HD, recent efforts have focused on development of nucleotide-based therapeutics to lower HTT expression. As an alternative to siRNA or oligonucleotide methods, we hypothesized that suppression of HTT expression might be accomplished by small molecules that either (1) directly decrease HTT expression by suppressing HTT promoter activity or (2) indirectly decrease HTT expression by increasing the promoter activity of HTT-AS, the gene antisense to HTT that appears to inhibit expression of HTT.
# We developed and employed a high throughput screen for modifiers of HTT and HTT-AS promoter activity using luminescent reporter HEK293 cells; of the 52,041 compounds tested, we identified 898 replicable hits. We used a rigorous stepwise approach to assess compound toxicity and the capacity of the compounds to specifically lower huntingtin protein in 5 different cell lines, including HEK293 cells, HD lymphoblastoid cells, mouse primary neurons, HD iPSCs differentiated into cortical-like neurons, and HD hESCs. We found no compounds which were able to lower huntingtin without lowering cell viability in all assays, though the potential efficacy of a few compounds at non-toxic doses could not be excluded.
# SEQUENCE No. (1, 2, 3, etc.); […] (e.g., Cells, Incubation, Reagent, etc.); VALUE and DESCRIPTION.
# 1; Reagent; 4 uL; 2,500 Hek293 luciferase reporter cells per wells
# 3; Compound; 23 nL; Control inhibitor / compound library
# 5; Reagent; 2.5 uL; Firefly Luc reagent; Dual-Glo Luciferase Reporter Assay System (Promega)
# 6; Time; 10 min; room temperature incubation
# 7; Detection; Luminescence; FLuc
# NOTES (numbers refer to sequence above)
# 1; High-throughput screening, measuring luminescence from a Hek293 luciferase reporter, was performed in 1,536 well white-walled tissue-culture treated plates. 2,500 cells were plated in 4 µL of Opti-MEM per well using a Multidrop Combi Reagent Dispenser (ThermoFisher).
# 2; Assay plates were cultured for 24 hours.
# 3; Control inhibitor (PTC124; final concentration of 50 uM) and compound library (at final concentrations of 460 nM - 57.5 uM) were added to the assay plate using the Kalypsis Pintool Robotic System equipped with 1536 pinheads.
# 4; Cells were then incubated for 24 hours at 37 degrees C prior to luminescence measurements.
# 5; In all cases, luminescence was measured using the Dual-Glo Luciferase Reporter Assay System (Promega) following the manufacturer's instructions.
# 6; Room temperature incubation.
# 7; Luminescence signal was obtained using the PerkinElmer ViewLux plate reader. Results were normalized to vehicle control (0% activity) and zero RLU (-100% activity).
# Potency means the concentration at half of the fitted maximal effect.
Structure (SMILES),"activity change, positive = activation",Potency
Cn1c(=O)cc(OCC(=O)N2CCN(c3ccccc3)CC2)c2ccccc21,-3.9%,
Cc1ccc(Cl)cc1N1CCN(C(=O)c2cn(C)c3ccc(S(=O)(=O)N(C)C4CCCCC4)cc3c2=O)CC1,0.244%,
COc1ccc(-n2c(=O)c3sc4ccccc4c3n(CC(=O)Nc3cccc(C)c3)c2=O)cc1,2.07%,
COc1cc(NC(=O)CN2CCN(S(=O)(=O)c3ccc(Br)cc3)CC2)cc(OC)c1,0%,
CC(C)CNc1ncnc2c1nnn2C,5.96%,
CCOc1ccc(/C=C(\C#N)c2nc3ccccc3c(=O)[nH]2)cc1OC,-7.49%,
Cc1cccc(NC(=O)CSc2nc3c(oc4ccccc43)c(=O)n2-c2ccc(F)cc2)c1,-21.1%,
COc1ccc(CNC(=O)Cn2nnc(-c3ccc(S(C)(=O)=O)cc3)n2)cc1,-10.6%,
Cc1ccc(-c2nnc(SCc3ccccc3C)o2)cc1,,14.1 µM (active)
COc1ccc(CNC(=O)Cn2nnc(-c3ccccc3F)n2)cc1,-9.07%,
COC(=O)c1cccc(Cn2nnc3sc4c(c3c2=O)CCC(C(C)(C)C)C4)c1 (stereo unspecified),-49.6%,
CCCCC12CN3CC(C)(CN(C1)C3c1ccc(O)c(OC)c1)C2=O (stereo unspecified),0.462%,
COCCNC(=O)c1ccc2c(c1)N=C(C)c1cc(C)ccc1S2,-31.8%,
CC(=O)N1CCCc2cc(S(=O)(=O)N3CCC(C(=O)NCc4ccc(F)cc4)CC3)ccc21,-27%,
Cc1ccc2nc(-c3ccc(C)c(NC(=O)Cc4ccccc4)c3)oc2c1,-72.1%,
O=C(CSc1nc2c(c(=O)[nH]1)CN(Cc1ccc3c(c1)OCO3)CC2)Nc1cc(F)ccc1F,-5.4%,
Cc1cccc(C)c1-n1ncc(C(=O)NCCCN2CCCCC2)c1C1CCN(C(=O)OC(C)(C)C)CC1,-21%,
Cc1c(-c2nsc(NC(=O)c3cccc(Cl)c3)n2)nnn1-c1ccccc1C(F)(F)F,-85.6%,
COc1ccc(CNC(=O)COCc2cc(-c3cccs3)on2)cc1OC,-12%,
Cc1ccc(CNC(=O)Cn2c(=O)ccc3cc(S(=O)(=O)N4CCCC4)ccc32)cc1,-19.3%,
Cn1cc(S(=O)(=O)N2CCCCCC2)cc1C(=O)N1CCN(c2ccc(F)cc2)CC1,-20.1%,
CCOc1ccc(Nc2oc(/C=C/c3ccc(F)cc3)nc2C#N)cc1,4.81%,
COc1ccc(CCNC(=O)Cn2c(=O)cc(C(F)(F)F)c3c(C)nn(C)c32)c(OC)c1,-7.62%,

Structure (SMILES),"activity change, positive = activation",Potency
Cc1ccc(N2CC(NC(=O)Cc3cccs3)CC2=O)cc1 (stereo unspecified),-7.5%,
CCOc1ccc(NC(=O)c2c(NCc3cccc(OC)c3OC)sc3c2CCC3)cc1,-5.92%,
COc1ccc(-c2nnc(SCC(=O)Nc3ccccc3C)o2)cc1OC,-4.55%,
CC1CCCN(S(=O)(=O)c2ccc3[nH]c(=O)cc(C(=O)NCCc4ccc(Cl)cc4)c3c2)C1 (stereo unspecified),-9.89%,
O=C(C1CC1)N1CCc2cc(Br)cc(S(=O)(=O)N3CCN(c4ccccc4F)CC3)c21,-14.5%,
COc1cccc(-n2c(=O)c3c(C)c(C(=O)N(C)C)sc3n(CC(=O)NCCc3ccc(OC)c(OC)c3)c2=O)c1,-9.08%,
CCn1c(=O)c(=O)n(CC)c2cc(N3CCCCC3)c(NC(=O)c3ccc(Cl)cc3)cc21,-4.94%,
O=C(NCC(c1ccc(Cl)cc1)N1CCOCC1)c1ccccc1F (stereo unspecified),-2.89%,
CSc1nc(Nc2ccc(F)cc2)cc(-c2ccccc2)n1,-31.3%,
CCOc1cc(CNC(=O)c2sc3ncnc(N(C)C4CCCCC4)c3c2C)ccc1OC,-35.7%,
O=C(Nc1cc(C(F)(F)F)ccc1Cl)c1cc2nc(-c3ccc4c(c3)OCO4)cc(C(F)(F)F)n2n1,13.7%,
COc1ccccc1N1CCN(c2ncnc3onc(-c4ccc(F)cc4)c23)CC1,-11.1%,
CC1CCCCN1S(=O)(=O)c1ccc(F)c(C(=O)Nc2ccccc2C(F)(F)F)c1 (stereo unspecified),2.75%,
COc1ccc2[nH]c3c(c2c1)CCN(C(=O)CCC1CCCC1)C3c1ccc(F)cc1 (stereo unspecified),-32.3%,
CCn1cc(C(=O)N2CCN(c3cc(C)ccc3C)CC2)c(=O)c2cc(S(=O)(=O)N(C)C3CCCCC3)ccc21,-10.6%,
CCCc1nn2c(=O)cc(COC(=O)c3ccc(NC(=O)COc4ccc(F)cc4)cc3)nc2s1,-14.4%,
Cc1cc(C)cc(NC(=O)Cn2nc(N3CCN(c4ccccc4)CC3)ccc2=O)c1,-25.9%,
CO[C@@H]1[C@@H](O)[C@H](O)[C@@H](n2c3c(Cl)cccc3c3c4c(c5c6cccc(Cl)c6[nH]c5c32)C(=O)NC4=O)O[C@@H]1CO,-36%,
Cc1ccc(S(=O)(=O)N2CCCc3cc(NS(=O)(=O)c4cc(C)ccc4C)ccc32)cc1,-26.5%,
CCN(CC)CCNc1ncnc2c1cnn2-c1cc(Cl)ccc1C,-12%,
Cc1ccc(C)c(N2CCN(CCCNC(=O)Nc3ccc(Cl)cc3)CC2)c1,-32.1%,
Cc1ccc(C)c(N2CCN(c3ccc4cc(S(=O)(=O)N5CCC(C)CC5)ccc4n3)CC2)c1,-4.49%,
CCCNC(=O)C1CCN(c2nc3ccc(C)cc3[nH]2)CC1,22.1%,

Structure (SMILES),"activity change, positive = activation",Potency
COc1ccc(CN2C(=O)C(NC(=O)c3cccc(C)c3)(C(F)(F)F)N=C2c2ccccc2)cc1 (stereo unspecified),-24%,
Cc1cccc(C(=O)N2CCc3cc(CNC(=O)Cc4ccc(F)cc4)ccc32)c1,-43.4%,
COc1cc2ccccc2cc1C(=O)Nc1cccc(-c2nc3ccccc3o2)c1,"4.7% [at 11.5 µM, percent change from vehicle, -100% = no light]",
Cc1ccc(C)c(OCC(=O)Nc2sc3c(c2C#N)CCCC3)c1C,"-6.79% [at 11.5 µM, percent change from vehicle, -100% = no light]",
COc1cccc(NC(=O)N(Cc2cn(C)c3ccccc23)C2CCCCCC2)c1,-30.5%,
Cc1ccc(OC(=O)CSc2nnc(-c3cccs3)o2)cc1,18.6%,
COc1cccc(-n2ccn(CC(=O)NCc3ccc(C)cc3)c(=O)c2=O)c1,-4.99%,
CCOC(=O)c1ccccc1NC(=O)c1nn(-c2ccc(OC)c(Cl)c2)c(=O)c2c1c1ccccc1n2C,-3.59%,
CCCN(C(=O)Cn1cc(S(=O)(=O)N2CCN(c3ccccc3F)CC2)c2ccccc2c1=O)c1cccc(C)c1,-11.8%,
Fc1ccc(CN2CCc3nc(Nc4ccccc4)ncc3C2)cc1F,-11.7%,
C=C1CCC2[C@](C)(CO)C(O)CC[C@]2(C)C1CC=C1C(=O)OCC1O (stereo partly specified),"-4.74% [at 116 µM, percent change from vehicle, -100% = no light]",
COc1ccccc1N1CCN(C(CNC(=O)C(=O)NCc2ccc(C)cc2)c2cccnc2)CC1 (stereo unspecified),-57.5%,
Cc1ccc(CNS(=O)(=O)c2ccc(-c3cc(C(F)(F)F)on3)s2)cc1,-6.66%,
O=C(c1ccc(Br)cc1)N(Cc1cccs1)c1ccc(F)cc1,-26.9%,
C=Cc1c(C)c2cc3nc(cc4[nH]c(cc5nc(cc1[nH]2)C(C)=C5CCC(=O)O)c(CCC(=O)OC)c4C)[C@@]1(C)C3=CC=C(C(=O)OC)[C@H]1C(=O)OC,-35.4%,
COc1ccc(OC)c(-c2noc(N3CCN(c4cc(Cl)ccc4C)CC3)n2)c1,-30%,
O=C(c1ccc(C(F)(F)F)cc1)N1CCC(c2nc(-c3ccc(S(=O)(=O)N4CCCC4)cc3)no2)CC1,-29.4%,
COCCCNC(=O)c1ccc(NC(=O)c2nsc3ccccc23)cc1,-39%,
CCCC(=O)N1CCN(c2nc3c(OC)ccc(C)c3s2)CC1,-10.6%,
O=C(Nc1ccc(C(=O)OCc2cc(=O)n3nc(C4CC4)sc3n2)cc1)c1ccc(F)cc1,10.7%,
COc1ccc(Cn2c(C(=O)O)c(CNCc3cccc(OC)c3)c3ccc(C)cc32)cc1,-54.6%,
Oc1ccccc1-c1nc2ccc(Cl)cn2c1Nc1ccc2c(c1)OCCO2,-11.4%,
CCCN(CCC)S(=O)(=O)c1ccc(C(=O)Nc2sc3c(c2C(=O)OC)CCN(CC)C3)cc1,-29.2%,

Structure (SMILES),"activity change, positive = activation",Potency
Cc1cc(C)c(NC(=O)Cn2c(SCC(=O)NCc3ccccc3)nc3ccccc32)c(C)c1,-19.4%,
Cc1cccn2c(=O)c3cc(C(=O)NC(C)c4ccccc4)c(=N)n(CCCO)c3nc12 (stereo unspecified),13.5%,
CCOC(=O)c1cccc(NC(=O)c2cc(S(=O)(=O)N3CCCC(C)C3)cn2C)c1 (stereo unspecified),-36.2%,
COc1ccc(-c2onc(C)c2C)cc1S(=O)(=O)NCCc1ccccc1,-33.1%,
CC(Nc1ccc(-c2nc(-c3ccco3)no2)cc1[N+](=O)[O-])c1ccccc1 (stereo unspecified),18%,
CCCC(=O)Nc1cc(C(=O)NCc2ccc(OC)cc2)ccc1S(=O)(=O)c1ccc(Cl)cc1,1.22%,
COc1ccccc1N1CCN(C2C(=O)c3ccccc3N2C(C)=O)CC1 (stereo unspecified),-15.5%,
COc1cccc(C(c2c(O)cc(C)n(Cc3ccco3)c2=O)N2CCN(c3ccccc3)CC2)c1 (stereo unspecified),-0.441%,
Cc1ccc(C)c(N2C(=O)N(Cc3c(F)cccc3Cl)c3ccccc3S2(=O)=O)c1,-7.55%,
COc1cccc(CNC(=O)Cn2ncn3c(cc4ccccc43)c2=O)c1,4.19%,
O=C(NCc1ccc(Cl)cc1)c1ccc2c(c1)nnn2C1CCCC1,-2.28%,
Cc1ccc(NS(=O)(=O)c2ccc3c(c2)CC(=O)N3)cc1Cl,-22.4%,
CC(C)CNc1ccnc(NCc2csc(-c3ccccc3)n2)n1,-89.5%,
CCn1c(C)c(C)c2cc(C(=O)N3CCN(c4cccc(C)c4C)CC3)ccc21,-13.7%,
COc1cc(OC)cc(C(=O)Nc2ccc3nc(Nc4cccc(C(F)(F)F)c4)cc(C)c3c2)c1,-45.6%,
CCCN1CN=C(NS(=O)(=O)c2ccc(NC(C)=O)cc2)NC1,-0.211%,
CCOc1ccc(N(CC)S(=O)(=O)N2CCCC(C(=O)NCc3ccc(SC)cc3)C2)cc1 (stereo unspecified),-54.2%,
Cc1ccccc1Cn1nc(C)c(NC(=O)c2cc(-c3ccc(F)cc3)on2)c1C,-10.1%,
CN(Cc1ccccc1)C(=O)CCS(=O)(=O)c1cc(Br)cc2c1N(C(=O)C1CC1)CC2,-15%,
CCOC(=O)c1ccc(NC(=O)CC2C(=O)N(c3ccccc3)C(=O)N2Cc2cccs2)cc1 (stereo unspecified),-8.82%,
COc1ccc(-c2nc(CN3CCC(C(=O)NCc4ccccc4)CC3)c(C)o2)cc1OC,-3.36%,
CCn1c(CN2CCC(C)CC2)nc2cc(NC(=O)c3ccccc3[N+](=O)[O-])ccc21,-14.8%,
